Measurements: ChEMBL document CHEMBL3988442, “University of Dundee, Small-Polar-MMV Screening Library” (2021)
Hit rate of the full screen: of about 69,000 compounds, about 1,000 (1.4%) showed an effect of 50% or more. Only a selection was taken, and strong results are over-represented in it overall.

System: Leishmania donovani
Test: Leishmania intramacrophage assay
Assay type: functional, organism-based
Set-up: scale not given: in the data most compounds retested in dose-response had high values

COCCN1CCN(CC(=O)NC2(C#N)CCCC2)CC1
Percent Effect (30.3 µM, […]): 21.7%

Cn1cc(-c2cnc(N3CCOCC3)nc2)cc1C(=O)NCCC#N.O=C(O)C(F)(F)F
Percent Effect (30.3 µM, […]): 12.83%

CN(CC(=O)NC(C)(C)C)Cc1cccc2c1OCCO2
Percent Effect (30.3 µM, […]): 16.54%

CC1CCN(c2ccc(NC(=O)CCn3cccn3)cc2)CC1
Percent Effect (30.3 µM, […]): 16.17%

Cc1cc(C(=O)N2C[C@@H]3[C@@H](C2)OCC(=O)N3CC2CC2)no1
Percent Effect (30 µM, 30.03 µM): 18.33%

CCn1nc(C)c(-c2cncn2CCN(C)C2CCCC2)c1C.Cl
Percent Effect (30.3 µM, […]): 32.48%

Cc1nn(C)cc1-c1cncn1CCN(C)C1CCCC1.Cl
Percent Effect (30.3 µM, […]): 52.65%

CCCn1nc(C)c(-c2cncn2CCN(C)C2CCCC2)c1C.Cl
Percent Effect (30.3 µM, […]): 42.92%

CC(C)C1CN(c2nccc(N)n2)CCC(=O)N1Cc1ccc(F)cc1 (centres undefined)
Percent Effect (30.3 µM, […]): -20.97%

COc1cccc2c1OCC(CNC(=O)Cn1ccnc1C)C2 (centres undefined)
Percent Effect (30.3 µM, […]): 4.9%

OC(CNCCn1cccn1)COc1ccc2ccccc2c1 (centres undefined)
Percent Effect (30.3 µM, […]): 56.8%

OC(CNCCn1cccn1)COc1ccc(Br)cc1 (centres undefined)
Percent Effect (30.3 µM, […]): 25.57%

OC(CNCCn1cccn1)COc1ccc(F)cc1 (centres undefined)
Percent Effect (30.3 µM, […]): 20.47%

Cc1nnc2n1CCN(C(=O)C(OC1CCCC1)c1ccccc1)C2 (centres undefined)
Percent Effect (30.3 µM, […]): 5.78%

O=C(Nc1ccc(S(=O)(=O)Nc2c(F)cccc2F)cc1)N1CCCC1
Percent Effect (30.3 µM, […]): 12.59%

CC(=O)NCC(=O)N1CCOC2(CCCN(c3cccnc3)C2)C1.O=C(O)C(F)(F)F (centres undefined)
Percent Effect (30 µM, 30.03 µM): 4.273%

Cc1nc2ccc(-n3ncnc3[C@@H]3CCCN3S(C)(=O)=O)cc2s1
Percent Effect (30.3 µM, […]): 99.47%

CS(=O)(=O)N1CCC[C@H]1c1ncnn1-c1ccc2c(c1)OCO2
Percent Effect (30.3 µM, […]): -61.62%

CC(=O)N1CCCCC1c1ncnn1-c1ccc2nc(C)sc2c1 (centres undefined)
Percent Effect (30.3 µM, […]): 29.12%

COc1ccc(OCCc2nnc(NC(C)=O)s2)cc1
Percent Effect (30.3 µM, […]): -16.84%

O=C(NC1CCS(=O)(=O)C1)c1ccc(SCc2cscn2)cc1 (centres undefined)
Percent Effect (30.3 µM, […]): 10.79%

CCNC(=O)[C@@H]1CCCN1C1(C(=O)NC)CCCCC1.Cl
Percent Effect (30.3 µM, […]): -2.22%

O=C(c1ccc[nH]1)N1CCCC(c2cc(C(F)(F)F)[nH]n2)C1 (centres undefined)
Percent Effect (30 µM, 30.03 µM): 44.22%

O=C(c1cc[nH]n1)N1CCCC(c2cc(C(F)(F)F)[nH]n2)C1 (centres undefined)
Percent Effect (30 µM): -11.08%

O=C(c1cc(Cl)c[nH]1)N1CCCC(c2cc(C(F)(F)F)[nH]n2)C1 (centres undefined)
Percent Effect (30 µM): 52.35%

N#Cc1c(CN2CCCCC2Cn2cncn2)cn2ccccc12 (centres undefined)
Percent Effect (30.3 µM, […]): -0.3662%

COc1cccc(CN2CCCC3(CCN(C(=O)[C@H]4CCCO4)C3)C2)c1 (some centres undefined)
Percent Effect (30 µM, 30.03 µM): 29.96%

NCCc1nc(N(Cc2nccs2)C2CC2)c2ccccc2n1
Percent Effect (30.3 µM, […]): -16.71%

Nc1nnc(CCCNC(=O)c2ccc(C3CCCNC3)cc2)s1 (centres undefined)
Percent Effect (30.3 µM, […]): 51.22%

O=C(CSc1ccncc1)NC1CC(=O)N(CCc2ccccc2)C1 (centres undefined)
Percent Effect (30.3 µM, […]): 1.719%

CN1CCOC(CNCC(=O)NCCC2=CCCCC2)C1 (centres undefined)
Percent Effect (30.3 µM, […]): 0.5751%

CN(C(=O)CCc1nc(C2CC2)no1)c1cc(C#N)c2ccccc2n1
Percent Effect (30.3 µM, […]): -8.685%

CCc1nc(N)sc1C(=O)N1CCCC(COc2cccc(C)c2)C1 (centres undefined)
Percent Effect (30.3 µM, […]): -12.25%

CCc1nccn1-c1cccc(C2CCCN2)n1.Cl.Cl (centres undefined)
Percent Effect (30.3 µM, […]): 6.16%

CCc1ncnc2c1CCN(CC(=O)N(C)C)CC2.O=C(O)C(F)(F)F
Percent Effect (30.3 µM, […]): 4.143%

CCc1nn(C)c(Cl)c1CN1C[C@@H](NC(=O)N(C)C)[C@H](C(C)C)C1
Percent Effect (30.3 µM, […]): 11.23%

COCCCN1CC2(CCCCN2C(C)=O)CC1=O (centres undefined)
Percent Effect (30.3 µM, […]): 13.42%

CCCC(C#N)NC(=O)Cc1csc(CC)n1 (centres undefined)
Percent Effect (30.3 µM, […]): 15.43%

O=C1CC(c2cccnc2)c2c(c(C(=O)O)cn2-c2ccccc2)N1 (centres undefined)
Percent Effect (30 µM, 30.03 µM): -20.51%

Cc1csc(N2CCN(Cc3cnc(C)s3)CC2C)n1 (centres undefined)
Percent Effect (30 µM, 30.03 µM): 50.44%

O=C(c1ccc(F)c(F)c1)N1CCC[C@]2(C[C@@H](OCC3CC3)CO2)C1
Percent Effect (30.3 µM, […]): 53.63%

O=C(O)C(F)(F)F.O=C([C@H]1COC[C@H]2CN(CC3CCCC3)C[C@H]21)N1CCOCC1
Percent Effect (30.3 µM, […]): 14.74%

CCn1cc(-c2cc(-c3ccn(C)c3)nc(N)c2C#N)cc1C#N
Percent Effect (30.3 µM, […]): 62.07%

C/N=C1\c2cc3cc(OC)ccc3n2CCN1Cc1ccccc1.O=C(O)C(F)(F)F
Percent Effect (30.3 µM, […]): 57.81%

Cc1c(C)n(Cc2ccncc2)c2nc3c(c(N)c12)CCCCCC3
Percent Effect (30.3 µM, […]): 6.52%

NC(=O)CSCC(=O)NCC1CCCC1
Percent Effect (30.3 µM, […]): 12%

Cc1cccc(CN2CCc3ncnc(N4CCN(C)CC4)c3CC2)n1.O=C(O)C(F)(F)F.O=C(O)C(F)(F)F
Percent Effect (30.3 µM, […]): 55.42%

CCC(C)Oc1ccc(CNCCc2c[nH]cn2)cc1Cl (centres undefined)
Percent Effect (30.3 µM, […]): 99.79%

COCCN1CCCCC12CC(=O)N(c1cccc(C#N)c1)C2.O=C(O)C(F)(F)F (centres undefined)
Percent Effect (30.3 µM, […]): 50.28%

Cc1cc(=O)[nH]c(-n2nc(C)c(CCC(=O)NCC(C)C)c2C)n1
Percent Effect (30.3 µM, […]): 15.57%

CN(Cc1ccsc1)C(=O)c1nc(N2CCCCC2)ncc1Cl
Percent Effect (30.3 µM, […]): 60.89%

Cc1n[nH]c(SCCNC2CCN(c3nc4ccccc4s3)CC2)n1
Percent Effect (30.3 µM, […]): 6.253%

COc1ccc2c(ccn2CCC(=O)O)c1
Percent Effect (30 µM, 30.03 µM): 9.834%

Cc1ccc2c(n1)N(CCN(C)C)CCN(C(=O)c1cscn1)C2.O=C(O)C(F)(F)F.O=C(O)C(F)(F)F
Percent Effect (30.3 µM, […]): 4.389%

Cc1cc(Nc2cnccn2)nc(C2CCCN(CCO)C2)n1 (centres undefined)
Percent Effect (30.3 µM, […]): 56.31%

CCc1cc(N2CCC(NCCc3ccc(C)o3)CC2)nc(C)n1
Percent Effect (30.3 µM, […]): 9.521%

COC(=O)CN(C(=O)c1ccco1)c1cccc(F)c1
Percent Effect (30.3 µM, […]): -4.639%

Cc1noc(C)c1CN1CCOCC12CCN(c1cnccn1)CC2.O=C(O)C(F)(F)F
Percent Effect (30.3 µM, […]): 60.72%

CCc1nc(C2CCCN2Cc2nc(CCOC)no2)no1 (centres undefined)
Percent Effect (30 µM, 30.03 µM): 14.38%

Cc1nc(CN2CCO[C@H]3CN(C(=O)c4cccn4C)C[C@H]32)cs1
Percent Effect (30.3 µM, […]): 20.02%

COCc1noc(CNc2nc(C3CCCC3)nc3c2CCNCC3)n1
Percent Effect (30.3 µM, […]): 8.376%

Cc1c(CNCc2nn(-c3ccccc3)c3c2CCC3)cc(C#N)n1C
Percent Effect (30.3 µM, […]): 49.86%

Cc1cc(C)n(CC2CCCN2CC(=O)N(C)Cc2ccc(C)o2)n1 (centres undefined)
Percent Effect (30.3 µM, […]): 94.04%

O=C(O)C(F)(F)F.c1ncn(Cc2cnc3n2CCN(Cc2ccsc2)CC3)n1
Percent Effect (30 µM, 30.03 µM): -12.88%

Cc1nc(C)c(C)c(N2CCC(NCCOc3ccccc3)CC2)n1
Percent Effect (30.3 µM, […]): 58.55%

Cc1ccc2c(n1)N(CCN(C)C)CCN(C(=O)c1ccc[nH]1)C2.O=C(O)C(F)(F)F.O=C(O)C(F)(F)F
Percent Effect (30 µM, 30.03 µM): 20.64%

CCN1CCOCC12CCN(c1cnccn1)CC2.O=C(O)C(F)(F)F
Percent Effect (30.3 µM, […]): 19.49%

Cc1nnc(N2CCO[C@H]3[C@@H](OCc4ccccn4)CC[C@@H]32)s1.O=C(O)C(F)(F)F.O=C(O)C(F)(F)F
Percent Effect (30.3 µM, […]): -5.183%

Cc1nc(N(C)C)nc(-c2cccc(-c3ccn(CCCF)n3)c2)c1C
Percent Effect (30.3 µM, […]): -3.93%

CCOCCN1CCN(CC(=O)NC2(C#N)CCCC2)CC1CC (centres undefined)
Percent Effect (30.3 µM, […]): 4.261%

COCCNC(=O)c1c(-n2cnnn2)sc2c1CCCC2
Percent Effect (30.3 µM, […]): 53.45%

Cc1cccc(NC(=O)CNC(=O)c2ccccc2F)c1
Percent Effect (30.3 µM, […]): -11.93%

Cc1ccsc1CN1CC2(CCN(C(=O)C3CC3)CC2)CC1C(=O)O (centres undefined)
Percent Effect (30.3 µM, […]): 49%

C/N=C1\c2cc3cc(OC)ccc3n2CCN1C.Cl
Percent Effect (30.3 µM, […]): 10.14%

CCN1C(=O)[C@H]2CN(Cc3cccnc3)C[C@H]2C12CCN(C(C)=O)CC2
Percent Effect (30.3 µM, […]): 4.627%

CCC(C)Oc1ccc(CNCCNS(C)(=O)=O)cc1Cl (centres undefined)
Percent Effect (30.3 µM, […]): 32.76%

O=C1CC[C@H](C(=O)N(CCc2ccccc2)C2CCOC2)N1 (some centres undefined)
Percent Effect (30.3 µM, […]): 6.545%

COC1COC2(CCN(C(=O)c3ccccc3F)CC2)C1 (centres undefined)
Percent Effect (30.3 µM, […]): 35.35%

CCCN(CCOC)C(=O)c1cc(Cn2c(C)nc3ccccc32)[nH]n1
Percent Effect (30.3 µM, […]): 37.64%

Cc1ccccc1CC1(CO)CCCN(c2ncnc3sccc23)C1 (centres undefined)
Percent Effect (30.3 µM, […]): 67.14%

Cc1nnc([C@@]23CCO[C@@H]2CCN(S(C)(=O)=O)C3)o1
Percent Effect (30.3 µM, […]): -7.004%

COC(=O)N1CCCC(C(=O)Nc2nc(C)c(SC)s2)C1 (centres undefined)
Percent Effect (30.3 µM, […]): 9.664%

O=C(NC1CCOCC1)c1cccc(C2CCCNC2)c1 (centres undefined)
Percent Effect (30.3 µM, […]): -13.02%

NCCc1n[nH]c(=O)n1-c1cccc(Cl)c1Cl
Percent Effect (30.3 µM, […]): 4.495%

O=C(COCCOc1ccccc1)NC1CCN(c2ncccn2)CC1
Percent Effect (30.3 µM, […]): 21.86%

CN(C)CCn1ccnc1C1CCCN(c2ncc(Cl)cc2F)C1 (centres undefined)
Percent Effect (30.3 µM, […]): 16%

CS(=O)(=O)N1CCO[C@@H]2CN(C(=O)C3CCOC3)CC[C@@H]2C1 (some centres undefined)
Percent Effect (30.3 µM, […]): 29.21%

O=C(c1cccnc1)N1CCC2(CNS(=O)(=O)c3cnccc3O2)C1 (centres undefined)
Percent Effect (30.3 µM, […]): 9.418%

CNC(=O)CN1CCC(OCc2ccc(Cl)c(Cl)c2)CC1
Percent Effect (30.3 µM, […]): 23.39%

Cn1cc(CN2CC[C@@H]3[C@@H](CCC(=O)N3CC3CCNCC3)C2)cn1
Percent Effect (30.3 µM, […]): 16.61%

O=C(c1ccoc1)N1CCCCC1c1nc[nH]n1 (centres undefined)
Percent Effect (30.3 µM, […]): 24.92%

Cc1nc(COC(=O)c2cccnc2C)no1
Percent Effect (30.3 µM, […]): 42.97%

Cc1ccc(S(=O)(=O)N2CCN(CCCO)CC2)s1
Percent Effect (30.3 µM, […]): 55.51%

COc1cc(CN[C@@H]2COC[C@H]2Cc2cc(C)no2)cc(OC)c1.O=C(O)CC(O)(CC(=O)O)C(=O)O
Percent Effect (30.3 µM, […]): 4.158%
